From the supplement of paper PMC8975748 come the findings set out here.

Structures can show the parent of a compound that is named as a salt.

This experiment relates to Saccharomyces cerevisiae BY4741 SeMeCo community. The experiment in a line: z-score of subpopulation abundance vs DMSO median, subpopulation auxotrophic for U; higher = larger share of this subpopulation than in DMSO controls. The conditions noted are these: 10 µM; 24 h; SM minimal medium; subpopulation (auxotrophy): U. How it is done: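 Fluorescent four-plasmid SeMeCo (self-establishing metabolically cooperating S. cerevisiae BY4741 community; plasmids pH-mRuby2, pL-mWasabi, pU-eCFP, pM-TagRFP657) was grown 24 h in minimal SM medium with each Selleck FDA-approved drug at 10 µM in 384-well plates. Cells were fixed and imaged by high-content confocal microscopy. For each auxotrophic subpopulation (and the prototroph), a z-score gives the deviation from the DMSO vehicle-control population median.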
For `CC(C)(C)CC(C)(C)c1ccc(OCCOCC[N+](C)(C)Cc2ccccc2)cc1` [Benzethonium Chloride], the “z-score of subpopulation abundance” value worked out at 0.39.
Next, `COc1ccnc(C[S+]([O-])c2nc3cc(OC(F)F)ccc3[nH]2)c1OC` (stereo not given) [Pantoprazole]: -0.43; `CO/N=C(\C(=O)N[C@@H]1C(=O)N2C(C(=O)OCOC(=O)C(C)(C)C)=C(/C=C\c3scnc3C)CS[C@H]12)c1csc(N)n1` [Cefditoren Pivoxil]: -0.88; `Nc1nc2[nH]cc(CCc3ccc(C(=O)N[C@@H](CCC(=O)O)C(=O)O)cc3)c2c(=O)[nH]1` [Pemetrexed]: -1.55.
Next, `COCC1=C(C(=O)OC(C)OC(=O)OC(C)C)N2C(=O)[C@@H](NC(=O)/C(=N\OC)c3csc(N)n3)[C@H]2SC1` (stereo not given in full) [Cefpodoxime proxetil]: 0.51; `Cc1cc(NS(=O)(=O)c2ccc(N)cc2)nc(C)n1` [sulfaisodimidine]: 0.36; `CCCCCOc1ccc(-c2ccc(-c3ccc(C(=O)N[C@H]4C[C@@H](O)[C@@H](O)NC(=O)[C@@H]5[C@@H](O)[C@@H](C)CN5C(=O)[C@H]([C@@H](C)O)NC(=O)[C@H]([C@H](O)[C@@H](O)c5ccc(O)cc5)NC(=O)[C@@H]5C[C@@H](O)CN5C(=O)[C@H]([C@@H](C)O)NC4=O)cc3)cc2)cc1`: 0.13.
Regarding `CC(=O)Oc1ccc(C(=C2CCCCC2)c2ccc(OC(C)=O)cc2)cc1` [Cyclofenil], the “z-score of subpopulation abundance” value was 0.16.
For `CC[C@H]1OC(=O)C[C@@H](O)[C@H](C)[C@@H](O[C@@H]2O[C@H](C)[C@@H](O)[C@H](N(C)C)[C@H]2O)[C@@H](CCN2C[C@H](C)C[C@H](C)C2)C[C@@H](C)C(=O)/C=C/C(C)=C/[C@@H]1CO[C@@H]1O[C@H](C)[C@@H](O)[C@@H](OC)[C@H]1OC` [Tilmicosin], the “z-score of subpopulation abundance” value turned out to be 0.52.
Take `CO/N=C(\C(=O)N[C@@H]1C(=O)N2C(C(=O)OC(C)OC(C)=O)=C(COC(N)=O)CS[C@H]12)c1ccco1` (stereo not given in full) [Cefuroxime axetil]: the “z-score of subpopulation abundance” value is 1.94.
Next, `C[C@H]1COc2c(N3CCN(C)CC3)c(F)cc3c(=O)c(C(=O)O)cn1c23` [Levofloxacin hydrate]: 0.27; `NC1CCN(c2nc3c(cc2F)c(=O)c(C(=O)O)cn3-c2ccc(F)cc2F)C1` (stereo not given) [Tosufloxacin p-Toluenesulfonate Hydrate]: -0.39.
The figure for `CC(C)Cc1ccc(C(C)C(=O)O)cc1` (stereo not given) [Ibuprofen Lysine] is -3.65; for `Cc1cc(-n2c(=O)[nH]c(=O)n(C)c2=O)ccc1Oc1ccc(SC(F)(F)F)cc1` [Toltrazuril] it is -0.51; for `COc1ccc(CN2CCN(C(c3ccc(F)cc3)c3ccc(F)cc3)CC2)c(OC)c1OC` [Lomerizine 2HCl] it is 0.28.
The figure for `Cc1ccsc1/C=C/C1=NCCCN1C` [Morantel tartrate] is 0.23.
Take `Nc1nc(N)c2nc(-c3ccccc3)c(N)nc2n1` [Triamterene]: the “z-score of subpopulation abundance” value was -8.02.
The figure for `NCCc1ccc(O)c(O)c1` [Dopamine HCl] is -0.48; for `COc1ccc(CNc2nc(N3CCC[C@H]3CO)ncc2C(=O)NCc2ncccn2)cc1Cl` [Avanafil] it is 0.68.
The figure for `COc1cc(NS(=O)(=O)c2ccc(N)cc2)ncn1` [Sulfamonomethoxine] is 1.19; for `CN(C)CCCN1c2ccccc2Sc2ccccc21` [Promazine hydrochloride] it is 0.34.
On to `O=C(c1ccccc1)c1ccc2n1CCC2C(=O)O` (stereo not given) [Ketorolac tromethamine salt], for which the “z-score of subpopulation abundance” value is -0.92.
For `O=C(NCCN1CCOCC1)c1ccc(Cl)cc1`, the “z-score of subpopulation abundance” value was -0.52.
Regarding `CC(=O)[C@H]1CC[C@H]2[C@@H]3CCC4=CC(=O)CC[C@]4(C)[C@H]3CC[C@]12C` [Progesterone], the “z-score of subpopulation abundance” value is -0.24.
For `CCN1CCC[C@H]1CNC(=O)c1cc(S(N)(=O)=O)ccc1OC` [Levosulpiride], the “z-score of subpopulation abundance” value is 0.41.
Next, `COc1ccc2cc(C(=O)O)ccc2c1` [6-Methoxy-2-naphthoic acid]: -1.91; `CC1(C)S[C@@H]2[C@H](NC(=O)C(C(=O)O)c3ccccc3)C(=O)N2[C@H]1C(=O)O` (stereo not given in full) [Carbenicillin disodium]: -0.46; `O=c1[nH]c(=O)n([C@H]2C[C@H](O)[C@@H](CO)O2)cc1I` [Idoxuridine]: 0.23.
The figure for `O=C(Cn1cnnn1)N[C@@H]1C(=O)N2C(C(=O)O)=C(CSc3nncs3)CS[C@H]12` [Ceftezole sodium] is 1.07.
Consider `O=C1C(CC[S+]([O-])c2ccccc2)C(=O)N(c2ccccc2)N1c1ccccc1` (racemic) [(+/-)-Sulfinpyrazone], for which the “z-score of subpopulation abundance” value is -0.3.
The figure for `O=C1c2cccc3c2[C@H](CCC3)CN1[C@@H]1CN2CCC1CC2` [Palonosetron HCl] is 0.17; for `CCCc1nn(C)c2c(=O)[nH]c(-c3cc(S(=O)(=O)N4CCN(C)CC4)ccc3OCC)nc12` [Sildenafil] it is -0.11; for `CN1C[C@@H]2C[C@H]1CN2c1cc2c(cc1F)c(=O)c(C(=O)O)cn2C1CC1` [Danofloxacin Mesylate] it is 0.06.
`C[C@@H]1CN(c2c(F)c(N)c3c(=O)c(C(=O)O)cn(C4CC4)c3c2F)C[C@H](C)N1` [Sparfloxacin]: the “z-score of subpopulation abundance” value is -0.2.
The figure for `Nc1ccc(C(=O)O)c(O)c1` [4-Aminosalicylic acid] is -3.36.
The figure for `Clc1ccc(COC(Cn2ccnc2)c2ccc(Cl)cc2Cl)c(Cl)c1` (stereo not given) [Miconazole Nitrate] is 3.11.
Next, `COc1cc(N)c(Cl)cc1C(=O)NC1CCN(CCCOc2ccc(F)cc2)CC1OC` (stereo not given) [Cisapride hydrate]: 0.95; `OCCOCCN1CCN(C2=Nc3ccccc3Sc3ccccc32)CC1` [Quetiapine Fumarate]: -0.17.
Take `CN(C)CCc1c[nH]c2ccc(C[C@H]3COC(=O)N3)cc12` [Zolmitriptan]: the “z-score of subpopulation abundance” value is -0.08.
Next, `CC(C)c1c(C(=O)Nc2ccccc2)c(-c2ccccc2)c(-c2ccc(F)cc2)n1CC[C@@H](O)C[C@@H](O)CC(=O)O` [Atorvastatin]: 0.32.
